Experimental data from the supplement of paper PMC4466140.

Tests used:
Assay in all cases: SPOT peptide array binding signal intensity (averaged, normalized) (arbitrary units (background-subtracted, floor 0; scale differs between SH3 domains)); higher = stronger binding of the SH3 domain to the peptide
[1] = target: AgAbp1
Method in brief: (§1)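 The binding signal is the normalized, background-subtracted spot intensity averaged over replicates; its arbitrary units differ between domains. It was obtained by incubating 10 μg/ml GST-fused SH3 domains from four yeast species overnight at 4°C in TBS-based blocking buffer on cellulose membranes with synthetic 15-mer peptides, cysteines replaced by serines, then detecting with anti-GST antibody, HRP anti-mouse secondary and luminol.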

[2] = target: AgBbc1
Method in brief: as §1

[3] = target: AgBem1-D1
Method in brief: as §1

[4] = target: AgBzz1-D1
Method in brief: as §1

[5] = target: AgBzz1-D2
Method in brief: as §1

[6] = target: AgCyk3
Method in brief: as §1

[7] = target: AgFus1
Method in brief: as §1

[8] = target: AgHof1
Method in brief: as §1

[9] = target: AgHse1
Method in brief: as §1

[10] = target: AgLsb1
Method in brief: as §1

[11] = target: AgLsb4
Method in brief: as §1

[12] = target: AgMyo5
Method in brief: as §1

[13] = target: AgNbp2
Method in brief: as §1

[14] = target: AgRvs167
Method in brief: as §1

[15] = target: AgSho1
Method in brief: as §1

[16] = target: AgSla1-D1-D2
Method in brief: as §1

[17] = target: AgSla1-D3
Method in brief: as §1

[18] = target: CaAbp1-D1
Method in brief: as §1

[19] = target: CaAbp1-D2
Method in brief: as §1

[20] = target: CaBbc1
Method in brief: as §1

[21] = target: CaBem1-D1
Method in brief: as §1

[22] = target: CaBzz1-D1
Method in brief: as §1

[23] = target: CaBzz1-D2
Method in brief: as §1

[24] = target: CaCyk3
Method in brief: as §1

[25] = target: CaFus1
Method in brief: as §1

[26] = target: CaHof1
Method in brief: as §1

[27] = target: CaHse1
Method in brief: as §1

[28] = target: CaLsb1
Method in brief: as §1

[29] = target: CaLsb4
Method in brief: as §1

[30] = target: CaMyo5
Method in brief: as §1

[31] = target: CaNbp2
Method in brief: as §1

[32] = target: CaRvs167
Method in brief: as §1

[33] = target: CaRvs167-3
Method in brief: as §1

[34] = target: CaSho1
Method in brief: as §1

[35] = target: CaSla1-D1-D2
Method in brief: as §1

[36] = target: CaSla1-D3
Method in brief: as §1

[37] = target: ScAbp1
Method in brief: as §1

PLRRTVMSLPGNHDI
SPOT peptide array binding signal intensity [1]: 206 | SPOT peptide array binding signal intensity [2]: 19.6 | SPOT peptide array binding signal intensity [3]: 302 | SPOT peptide array binding signal intensity [4]: 9.5 | SPOT peptide array binding signal intensity [5]: 4.75 | SPOT peptide array binding signal intensity [6]: ≤ 0 | SPOT peptide array binding signal intensity [7]: 598 | SPOT peptide array binding signal intensity [8]: 6.25 | SPOT peptide array binding signal intensity [9]: 302 | SPOT peptide array binding signal intensity [10]: 29.5 | SPOT peptide array binding signal intensity [11]: 4.5 | SPOT peptide array binding signal intensity [12]: 3 | SPOT peptide array binding signal intensity [13]: 396 | SPOT peptide array binding signal intensity [14]: 3.83 | SPOT peptide array binding signal intensity [15]: 453 | SPOT peptide array binding signal intensity [16]: 24.2 | SPOT peptide array binding signal intensity [17]: 6 | SPOT peptide array binding signal intensity [18]: 776 | SPOT peptide array binding signal intensity [19]: 1280 | SPOT peptide array binding signal intensity [20]: 154 | SPOT peptide array binding signal intensity [21]: 200 | SPOT peptide array binding signal intensity [22]: 172 | SPOT peptide array binding signal intensity [23]: 62.4 | SPOT peptide array binding signal intensity [24]: 17 | SPOT peptide array binding signal intensity [25]: 1290 | SPOT peptide array binding signal intensity [26]: 0.375 | SPOT peptide array binding signal intensity [27]: 106 | SPOT peptide array binding signal intensity [28]: 0.5 | SPOT peptide array binding signal intensity [29]: 493 | SPOT peptide array binding signal intensity [30]: 19.6 | SPOT peptide array binding signal intensity [31]: 1640 | SPOT peptide array binding signal intensity [32]: 110 | SPOT peptide array binding signal intensity [33]: 20 | SPOT peptide array binding signal intensity [34]: 837 | SPOT peptide array binding signal intensity [35]: 247 | SPOT peptide array binding signal intensity [36]: 60.2 | SPOT peptide array binding signal intensity [37]: 205
